Our source for the Potency values is PubChem BioAssay (NCATS).

Where “and” joins values, the source holds several entries; their conditions need not be identical. Equal values may be shown once. Records with an inconclusive call do not appear. A call without a number means that no potency is given here. The source holds several records for some structures; these can differ, active in one and inactive in another. Calls of active or inactive are those of the source. The call rests on the fitted dose curve; in most records, active means well fitted inhibition curve with a large enough effect; inconclusive means small, poorly fitted or top-dose-only effect, or effect the other way; inactive means flat fitted curve, though single readings scatter.
Potency means the concentration at half of the fitted maximal effect.

The nature of this assay: qHTS for Inhibitors of Plasmodium falciparum (GB4) proliferation (AID 504315). Further: nearly all actives have a fitted effect of over 50% in size. The note with it: P. falciparum GB4 in erythrocytes, SYBR Green DNA, 72 h; series mostly up to 6.7 µM. From the text:
Plasmodium falciparum is a virulent malarial parasite that kills 1-2 million people worldwide each year. Malaria not only inflicts tremendous suffering and morbidity on the human population, but has dramatically influenced the course of civilization with profound sociological and economic implications (Shah, S. 2010). Transmitted by mosquitoes, the sporozoite form of the parasite enters the blood stream to infect hepatocytes, where they become merozoites that infect red blood cells (erythrocytes). Within erythrocytes, merozoites begin a […] cycle of growth and division, after which the parasite is released to infect new red blood cells. Gametocytes, which form within erythrocytes as well, circulate in the bloodstream and are ingested by the mosquito, thereby completing the life cycle (see CDC website). To profile malarial lines for differential chemical responses and to identify inhibitors of malarial growth, an assay that measures P. falciparum growth and replication within erythrocytes was employed. This assay uses a DNA binding fluorescent dye (SYBR Green) to detect parasite DNA following cell lysis. Because mature erythrocytes lack DNA, only Plasmodium-derived DNA is detected. The P. falciparum line cp250, derived from a malarial isolate from Cambodia, (Mu, J., et al. 2010) was added to the panel of lines, Dd2, HB3, 7G8 and GB4 in this study. Laboratory of Assay Development and Screening Technology [ADST] and NIH Chemical Genomics Center [NCGC] Boston University, Chemistry Department, Center for Chemical Methodology and Library Development [CMLD-BU] NIH National Institute of Allergy and Infectious Diseases [NIAID]
ADST Assay Protocol Summary: The 1536-well SYBR Green viability assay was based on the method of Bennett et al (2004) and described previously in 1536-well format (Yuan J., et al. 2009). For screening 3 ul culture medium was dispensed into 1536 well black clear bottom plates (Aurora Biotechnologies) using a Multidrop Combi (Thermo Fisher Scientific Inc.), 23 nL compounds in DMSO were added by a pin transfer (Cleveland, P.H. and Koutz, P.J, 2005) using a pin tool-based delivery system (Kalypsys), and 5 ul of erythrocytes infected with P. falciparum one of five lines (cp250, Dd2, HB3, 7G8 or GB4, 0.3% parasitemia, 2.5% hematocrit final concentration) were added. The plates were incubated at 37C in a humidified incubator in 5% CO2 for 72 h, and 2 ul lysis buffer (20 mM Tris HCl, 10 mM EDTA, 0.16% saponin, 1.6% triton X, 10X SYBR Green I (supplied as 10,000X final concentration by Invitrogen) was added to each well. The plates were mixed for 25 sec with gentle shaking and incubated overnight at room temperature in the dark. The following morning, fluorescence intensity at 485(14) nm excitation and 535(25) nm emission wavelengths was measured on an EnVision (Perkin Elmer) plate reader. Plate reads were normalized relative to the control inhibitor (0.29 uM artemisinin) and vehicle (DMSO) wells present on each plate and then corrected by an algorithm using vehicle-only control plates at the beginning and end of the compound plate stack. References Shah, S. (2010). The Fever: how malaria has ruled humankind for 500,000 years. New York, Sarah Crichton Books. CDC web site, http://www.cdc.gov/malaria/about/biology/index.html Mu, J., Myers, R.A., Jiang, H., Liu, S., Ricklefs, S., Waisberg, M., Chotivanich, K., Wilairatana, P., Krudsood, S., White, N.J., et Plasmodium falciparum genome-wide scans for positive selection, recombination hot spots and resistance to antimalarial drugs Nature Genetics 2010, 42, pp 268-271 Bennett TN, Paguio, M., Gligorijevic, B., Seudieu, C., Kosar, A. D., Davidson, E., and Roepe, P. D. Novel, rapid, and inexpensive cell-based quantification of antimalarial drug efficacy Antimicrobial Agents Chemother. 2004, 48(5): pp 1807-10 Yuan J, Johnson RL, Huang RL, Wichterman J, Jiang HY, Hayton K, Fidock DA, Wellems TE, Inglese J, Austin CP, Su XZ. […]
In general terms: qHTS replaces the single test concentration by a dilution series.
Take `COC(=O)[C@@H](O)CC[C@@H](C)Cc1c(OC)c(OC)c(C)c(OC)c1OC`: the Potency entry was “inactive”. To `CCN1C(=NCc2cccc(C(F)(F)F)c2)NC(c2cccs2)C(C(=O)OC)=C1C` (stereo not given) belongs “inactive”; to `COC(=O)C(C(C)=O)C1c2ccccc2C=C(C)N1C(=O)OC` (stereo not given), “inactive”; to `CC(=O)c1ccc(OCc2ccccc2)c(C)c1O`, “inactive”.

On to `COC(=O)N[C@@H](c1ccc(Cl)cc1)C(C(C)=O)C(=O)OC` (stereo not given in full), for which the Potency result is “inactive”. `C[C@H]1Cc2c(-c3ccccc3)nc3c(c2CO1)CN(C(=O)NCc1ccco1)CC3`: the Potency entry is “inactive”. To `COC(=O)C1=C(C(=O)OC)[C@@H]2N(CC=C(C)C)c3ccccc3[C@@]23CCC(=O)N(Cc2cccc(C(F)(F)F)c2)C3=N1` belongs 849 nM (active). In the case of `CCOC(=O)N1C2=NC(C(=O)OC)=C(C(=O)OC)[C@@H]3N(Cc4ccccc4)c4ccccc4[C@]23C[C@H]1C(=O)OC`, the Potency entry was “inactive”. Consider `COC1=C[C@H](C(=O)N2CCCC2)[C@H](C)[C@@H](c2ccccc2)CC1=O`, for which the Potency entry was “inactive”. Next, `C=CCN1c2ccccc2[C@]23C[C@@H](C(=O)OC)N(C(=O)OCC)C2=NC(C(=O)OC)=C(C(=O)OC)[C@H]13`: “inactive”.

As for `COc1ccc2c(c1)C(=O)[C@H](OC(=O)N[C@H]1CCCc3ccccc31)[C@@H](c1ccc(OC)c(Br)c1)O2`, the Potency entry is “inactive”. For `C=CCNC(=O)N1C2=NC(C(=O)OC)=C(C(=O)OC)[C@@H]3N(C)c4ccccc4[C@]23C[C@H]1CO`, the Potency entry was “inactive and 1.9 µM (active)”.

Turning to `CC[C@@H](c1ccccc1)n1c(=O)n2n(c1=O)[C@H]1[C@H](O)[C@@H]3O[C@H]3C(=NOCc3ccccc3)[C@H]1CC2`, the Potency entry was “inactive”. `CCOC(=O)CCN1C(=O)[C@@H]2[C@H]3[C@H](O)[C@H](O)CC(=NNC(=O)OCc4ccc(OC)cc4)[C@@H]3CC[C@H]2C1=O`: the Potency entry is “inactive”. Consider `COC(=O)C1=C(C(=O)OC)[C@@H]2N(C)c3ccccc3[C@@]23C[C@@H](C(=O)OC)N(C(=O)c2ccc(Br)cc2)C3=N1`, for which the Potency result was “inactive”. Next, `C[C@@H]1CC2CCC[C@@H]2[C@]2(O1)C(=O)Nc1cccc(Br)c12` (stereo not given in full): “inactive”; `COC(=O)C1=C(C(=O)OC)[C@@H]2Nc3ccccc3[C@@]23C[C@@H](C(=O)OC)N(C(=O)Nc2ccc(C(F)(F)F)cc2)C3=N1`: “inactive”. Regarding `CCC12C=C(C=Cc3ccccc3)C(CC)(C1)C(c1ccccc1)CC2=O` (stereo not given), the Potency entry is “inactive”. To `CCN(CC)CCCN1C=C2C(=O)C(C)(OC(=O)C3CCCC3)C(=O)C=C2C=C1c1ccsc1` (stereo not given) belongs “inactive”. For the compound `CC1(OC(=O)c2ccc(Cl)nc2)C(=O)Cc2cc(-c3ccsc3)ncc2C1=O` (stereo not given), the Potency entry was “inactive”.

For the compound `COC(=O)CCCC1=CC2=CC(=O)C(C)(OC(=O)c3cccs3)C(=O)C2=CN1CC(C)C` (stereo not given), the Potency entry was “inactive”.

Take `CC(=O)OC[C@H]1O[C@H](C#CC2=CCCCC2)C=C[C@H]1OC(C)=O`: the Potency result is “inactive”. To `COC(=O)[C@]1(CC=Cc2ccccc2)C=C[C@@H](C)[C@H](c2ccccc2Br)N1C(=O)C(F)(F)F` belongs 1690 nM (active); to `CC1(OC(=O)C2CCCC2)C(=O)C=C2C=C(c3ccc(C#N)cc3)OC=C2C1=O` (stereo not given), “inactive”; to `COc1ccc2c(c1)[C@@]1(OCCC=C[C@@H]1C)C(=O)N2Cc1ccc(Br)cc1`, “inactive”. On to `CC1(OC(=O)C2CCCC2)C(=O)C=C2C=C(c3ccsc3)N(C3CCCC3)C=C2C1=O` (stereo not given), for which the Potency entry was “inactive”. In the case of `C=CCOC(=O)C(C(C)=O)[C@@H](NC(=O)OC)c1ccco1` (stereo not given in full), the Potency result is “inactive”. For the compound `COc1cc2c(cc1OC)[C@@H]1O[C@](c3ccsc3)(C2)OC2=C1C(=O)OC1(CCCCC1)C2`, the Potency entry is “inactive”.

Take `O=C(NCCOc1ccccc1)O[C@@H]1C(=O)c2cc(Br)ccc2O[C@H]1c1ccc2c(c1)OCO2`: the Potency entry is “inactive”. To `Cc1c(O)c(=O)c2ccccc2n1C` belongs “inactive”; to `O=C1CCCC=C1C(CCc1ccccc1)OC(=O)c1ccc(Br)cc1` (stereo not given), “inactive”; to `CC(=O)C1=C(C)N(Cc2ccccc2)C(=O)NC1c1ccco1` (stereo not given), “inactive”. With `COc1ccc([C@]23Cc4cc(OC)c(OC)cc4[C@H](O2)C2=C(CC(C)(C)CC2=O)O3)cc1`, the Potency entry was “inactive”. In the case of `CCOC(=O)CN1C(=O)[C@@]2(CC(C)=C[C@@H](COCc3ccccc3)O2)c2ccccc21`, the Potency entry was “inactive”. Consider `CCCCC#C[C@@H]1C=C[C@H](Oc2ccc(C(=O)OC)cc2)[C@@H](COC(=O)OCC)O1`, for which the Potency result is “inactive”.

As to `COC(=O)[C@@H]1C[C@@]23C(=NN=C(SC)C2Nc2ccccc23)N1C(C)=O` (stereo not given in full), the Potency result is “inactive”. Next, `C[C@@H]1C=CCCO[C@]12C(=O)N(Cc1ccc(F)cc1)c1ccccc12`: “inactive”. Next, `CCCCC1=CC2=CC(=O)C(C)(OC(=O)CCc3ccccc3)C(=O)C2=CO1` (stereo not given): “inactive”; `COC[C@H]1O[C@@H]2O[C@@H]1[C@@H](C=Cc1ccccc1)C[C@H]2C`: “inactive”. In the case of `O=C1CCCC(C(C(=O)OCc2ccccc2)C(=O)OCc2ccccc2)C1` (stereo not given), the Potency entry was “inactive”.
